# The full list was thinned out, with hits kept by preference.
# E coli WT exp – growth inhibitors of E. coli BW25113 wild type; OD600 absorbance; growth inhibition, % at 100 µM; actives 0.15% (n = 98,000);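 active means growth inhibition above about 50% at one test dose, limit read from the data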;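 further: growth measured after 20 h incubation at 37 °C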
# Mac1 fbg inh – blocks human CD11b/CD18 adhesion to fibrinogen; AID 1497; K562 CD11b/CD18 adhesion to fibrinogen, ATPlite luminescence; Mn2+ added to activate the integrin; inhibition, % at 10 µM; actives 0.54% (n = 93,000);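 active means primary inhibition of 50% or more at 10 µM, then 40% or more on retest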
# Cav3 T inh – inhibitors of human Cav3.2 T-type calcium channel. Cav3.2-expressing cells, Fluo-4 calcium fluorescence FDSS; active compounds read low. B-score at 10 µM. actives 4% (n = 100,000). AID 449739;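 active means single-dose well whose peak fluorescence ratio is a statistical outlier from its plate by either plate-standardised score or position-corrected B-score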
# CD11b adhes enh – increases human CD11b/CD18 adhesion to fibrinogen; activation, % at 10 µM; K562 CD11b/CD18 adhesion to fibrinogen, ATPlite luminescence; actives 0.07% (n = 93,000); P05107+P11215; AID 1499;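 active means 10 µM primary screen giving 50% or more activity, confirmed by 40% or more on retest at that dose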
# An asterisk follows results filed as active; · = not tested or not shown.
SMILES,E coli WT exp,Mac1 fbg inh,Cav3 T inh,CD11b adhes enh
COc1ccc(NC(=O)CCCN2C(=O)/C(=C\c3ccco3)SC2=S)cc1,·,2,·,9
CN(C)S(=O)(=O)c1ccc(N2CCCC2)c(C(=O)Nc2ccc(N3CCOCC3)cc2)c1,3,-7,1.1,-3
CCN(CC)N=Nc1[nH]nc2nc(C)cc(C)c12,63*,-5,-0.057,-6
COc1ccc(NC(=O)C2CCCN2S(=O)(=O)c2cccc3cccnc23)c(OC)c1 (centres undefined),3,13,0.71,0
COc1ccccc1N1CCN(C(=O)c2cc3c(s2)CCC3)CC1,3,48,-1,70*
CC(=O)c1cccc(NC(=O)COC(=O)COc2c(Cl)cc(Cl)c3ccc(C)nc23)c1,·,-4,·,-4
CCCCC(=O)NC(c1ccco1)c1c(O)ccc2ccccc12 (centres undefined),9,-4,-5.5*,1
Cc1cccc(N(CC(=O)NCCSCc2ccco2)S(=O)(=O)c2ccccc2)c1,-12,·,-4.1*,·
COCCCN1CN(Cc2ccccc2)CNC1=S,·,-9,·,2
COc1cc(C2C3=C(CC(C)(C)CC3=O)OC(N)=C2[N+](=O)[O-])ccc1O (centres undefined),·,-11,·,5
CCC(=O)Nc1cc(Cl)ccc1N1CCN(C(=O)CC)CC1,2,4,0.42,-1
O=C(Nc1cccnc1)c1ccc2c(c1)C(=O)N(Cc1cccnc1)C2=O,4,16,0.029,1
CCCCn1c(SCC(=O)NCc2ccco2)nc2ccccc2c1=O,1,-22,-2,-4
O=C(/C=C/c1cccc([N+](=O)[O-])c1)NCCN1CCOCC1,4,·,0.34,·
O=C(N/N=C/c1ccc(-c2ccccc2C(=O)O)o1)c1cccs1,·,24,·,-4
COc1ccc(C(=O)NC(NC(=S)Nc2ccc(S(N)(=O)=O)cc2)C(Cl)(Cl)Cl)cc1 (centres undefined),16,-13,0.75,10
COC(=O)c1ccccc1NC(=O)CSc1nc(NC(=O)c2ccccc2)c2c(C)c(C)oc2n1,-19,5,-4.9*,-3
Cc1ccc(C(=O)NC(=S)Nc2ccc(Oc3ccc(Cl)cc3)cc2)cc1,-20,·,-0.99,·
O=C(NC(NC(=S)Nc1ccccc1C(=O)O)C(Cl)(Cl)Cl)c1cccc([N+](=O)[O-])c1 (centres undefined),8,·,-1.1,·
Cc1ccc(NCc2nnc(SCCN3CCCCC3)n2CC2CCCO2)c(C)c1 (centres undefined),-2,10,1.5,-1
O=C(NCc1ccc(Cl)cc1)c1noc2c1CCCCC2,-2,-11,-5*,-3
CCN(CC)S(=O)(=O)c1ccc2c(c1)nc(CCC(=O)Nc1cccc(C(F)(F)F)c1)n2CC,-9,-4,0.22,10
O=C(CCNS(=O)(=O)c1ccc(Br)s1)N1CCN(c2ccccc2)CC1,-2,·,-5.5*,·
